Measurements taken from PubChem BioAssay (EPA / NIEHS).
Several values for one entry are separate records, joined by “and”; a condition that tells them apart may be missing. Identical values can stand only once. Inconclusive results are not listed. The source holds several records for some structures; these can differ, active in one and inactive in another. Activity calls are given as the source filed them. The calls were made as follows, unless noted: active = hit-call score of the fitted dose curve at least 0.9, where 1 is the maximum; inactive = score below 0.9.

Columns and labels:
[1] = target: Nuclear respiratory factor 1 (Homo sapiens) (UniProt Q16656); experiment: ATG_NRF1_CIS: Attagene CIS-FACTORIAL HepG2 Assay for human Nuclear Respiratory Factor 1 (NRF1) Orphan Gene (AID 2282987); conditions: HepG2 NRF1 cis-element reporter, Attagene multiplex; actives raise or lower the signal
Nuclear respiratory factor 1 (Homo sapiens), sequence (Q16656 whole entry, looked up): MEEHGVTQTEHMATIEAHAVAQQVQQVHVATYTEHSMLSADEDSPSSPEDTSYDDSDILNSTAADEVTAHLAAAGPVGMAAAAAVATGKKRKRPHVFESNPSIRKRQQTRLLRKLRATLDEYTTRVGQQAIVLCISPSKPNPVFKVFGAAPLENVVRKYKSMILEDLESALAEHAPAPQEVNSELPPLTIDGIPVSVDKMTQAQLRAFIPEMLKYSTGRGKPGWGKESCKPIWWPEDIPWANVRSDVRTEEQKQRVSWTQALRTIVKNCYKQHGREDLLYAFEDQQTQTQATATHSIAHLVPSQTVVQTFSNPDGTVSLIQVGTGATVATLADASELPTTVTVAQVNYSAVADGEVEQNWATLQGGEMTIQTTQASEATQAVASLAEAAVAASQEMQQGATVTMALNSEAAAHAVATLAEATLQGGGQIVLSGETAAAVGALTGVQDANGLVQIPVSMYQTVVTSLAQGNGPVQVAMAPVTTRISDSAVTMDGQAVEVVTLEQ
Method in brief: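 Endogenous NRF1-driven reporter transcription measured in transiently transfected human HepG2 liver cells. Readout: reporter mRNA by RT-PCR and capillary electrophoresis with fluorescence detection, 24 h post-dosing. Gain or loss of signal fitted relative to DMSO baseline.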

[2] = ATG_NFI_CIS: Attagene CIS-FACTORIAL HepG2 Assay for human Nuclear Factor I (NFI) (AID 2282989); conditions: HepG2 cis-regulatory reporter, NFI response element transcription; actives raise or lower the signal
Method in brief: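 Multiplexed cis-reporter system in human HepG2 cells reports native TF activity as reporter mRNA induction 24 h post-dose. Fragments labelled with 6-FAM, HpaI-digested and resolved by capillary electrophoresis; activity fitted both directions versus DMSO.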

[3] = target: Myc proto-oncogene protein (Homo sapiens) (UniProt P01106); experiment: ATG_Myc_CIS: Attagene CIS-FACTORIAL HepG2 Assay for human Myelocytomatosis (Myc) Proto-Oncogene Transcription Factor (AID 2282990); conditions: HepG2, Attagene cis-reporter transcription factor activity; actives raise or lower the signal
Myc proto-oncogene protein (Homo sapiens), sequence (P01106 whole entry, looked up): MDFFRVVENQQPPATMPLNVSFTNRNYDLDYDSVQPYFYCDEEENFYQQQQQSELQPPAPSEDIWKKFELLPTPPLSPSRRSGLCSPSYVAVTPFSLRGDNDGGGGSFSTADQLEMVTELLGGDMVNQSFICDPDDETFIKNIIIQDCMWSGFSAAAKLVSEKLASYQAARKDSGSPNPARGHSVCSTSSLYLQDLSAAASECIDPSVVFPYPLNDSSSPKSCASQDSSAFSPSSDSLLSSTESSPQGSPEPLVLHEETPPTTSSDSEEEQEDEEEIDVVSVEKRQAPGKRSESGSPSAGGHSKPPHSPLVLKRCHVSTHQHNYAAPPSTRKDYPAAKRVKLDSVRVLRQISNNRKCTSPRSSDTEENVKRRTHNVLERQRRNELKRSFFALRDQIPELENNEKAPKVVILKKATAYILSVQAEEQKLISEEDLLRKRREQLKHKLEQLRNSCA
Method in brief: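 Transiently transfected HepG2 cells bearing cis-promoter reporter units for endogenous transcription factors; 24 h exposure. Reporter mRNA measured by RT-PCR, 6-FAM primer extension, HpaI cut and capillary electrophoresis; bidirectional fit relative to DMSO.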

[4] = ATG_NF_kB_CIS: Attagene CIS-FACTORIAL HepG2 Assay for human Nuclear Factor Kappa B (NF-kB) (AID 2282991); conditions: HepG2 Attagene cis-factorial NF-kB reporter mRNA; actives raise or lower the signal
Method in brief: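 Read-out: reporter transcript levels quantified by RT-PCR plus capillary electrophoresis of 6-FAM-labelled, HpaI-cut fragments. Transfected HepG2 cells, 24 h compound exposure, endogenous NF-kB-driven cis element; gain or loss scored versus DMSO.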

[5] = ATG_NRF2_ARE_CIS: Attagene CIS-FACTORIAL HepG2 Assay for human Nuclear Factor Erythroid 2 Related Factor 2 (NFR2) response to Antioxidant Response Elements (ARE) (AID 2282992); conditions: HepG2 Attagene ARE/NRF2 reporter, transcription factor activity; actives raise or lower the signal
Method in brief: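 Endogenous transcription factor activity in human liver HepG2 cells is tracked via a cis-element-driven reporter within a multiplexed set. mRNA induction is read by RT-PCR and capillary electrophoresis after 24 h, with DMSO as baseline.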

[6] = ATG_Oct_MLP_CIS: Attagene CIS-FACTORIAL HepG2 Assay for human Octamer-Binding Transcription Factor (Oct) (AID 2282993); conditions: HepG2 Attagene cis-factorial Oct reporter, mRNA; actives raise or lower the signal
Method in brief: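 After 24 h compound exposure, transfected HepG2 cells were lysed for total RNA; reporter-specific cDNA was PCR-amplified, fluorescently labelled and sized by capillary electrophoresis. Bidirectional curve fitting used DMSO as baseline.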

[7] = target: Cellular tumor antigen p53 (Homo sapiens) (UniProt P04637); experiment: ATG_p53_CIS: Attagene CIS-FACTORIAL HepG2 Assay for human p53 Transcription Factor (AID 2282994); conditions: HepG2 p53 cis-element reporter, Attagene mRNA; actives raise or lower the signal
Cellular tumor antigen p53 (Homo sapiens), sequence (P04637 whole entry, looked up, the tested form may be a part): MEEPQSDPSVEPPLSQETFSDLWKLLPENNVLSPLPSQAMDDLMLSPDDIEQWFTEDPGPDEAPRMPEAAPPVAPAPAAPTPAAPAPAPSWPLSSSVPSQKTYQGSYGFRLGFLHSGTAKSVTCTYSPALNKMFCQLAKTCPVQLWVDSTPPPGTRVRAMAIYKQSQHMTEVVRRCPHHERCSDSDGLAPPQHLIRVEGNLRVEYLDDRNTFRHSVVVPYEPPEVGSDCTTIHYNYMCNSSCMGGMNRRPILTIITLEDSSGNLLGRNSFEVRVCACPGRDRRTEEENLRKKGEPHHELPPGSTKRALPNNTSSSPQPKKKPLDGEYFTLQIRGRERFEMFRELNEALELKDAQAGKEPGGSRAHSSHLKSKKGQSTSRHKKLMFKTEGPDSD
Method in brief: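 Steps: transfect HepG2 with multiplexed cis reporter constructs; dose chemicals 24 h; extract RNA, reverse-transcribe, PCR-amplify reporter sequences; FAM-label, HpaI-digest, resolve fragments by CE. Activity fitted both directions relative to DMSO.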

[8] = BSK_3C_TissueFactor: BioMAP Diversity Plus: 3C Assay for Tissue Factor Biomarker Activity (AID 2282997); conditions: BioMAP 3C HUVEC, tissue factor biomarker readout; actives raise or lower the signal
Method in brief: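 Tissue factor on primary human umbilical vein endothelium was read by ELISA 24 h after dosing, gain or loss relative to DMSO. Cytotoxicity ran alongside via SRB (0.1%, TCA-fixed, 560 nm).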

[9] = BSK_3C_uPAR: BioMAP Diversity Plus: 3C Assay for Urokinase-type plasminogen activator receptor (uPAR) Biomarker Activity (AID 2282998); conditions: BioMAP 3C HUVEC, uPAR biomarker ELISA; actives raise or lower the signal
Method in brief: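 Values derive from bidirectional curve fitting relative to DMSO, which served as baseline of activity. uPAR was measured by ELISA in human umbilical vein endothelial primary cultures 24 h after compound addition.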

[10] = BSK_3C_VCAM1: BioMAP Diversity Plus: 3C Assay for Vascular cell adhesion molecule 1 (VCAM1) Biomarker Activity (AID 2282999); conditions: BioMAP 3C HUVEC, VCAM1 ELISA, cytokine-stimulated; actives raise or lower the signal
Method in brief: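 HUVEC primary cells, 24 h compound exposure; VCAM-1 by ELISA; gain/loss of signal fitted bidirectionally vs DMSO baseline.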

[11] = BSK_4H_Eotaxin3: BioMAP Diversity Plus: 4H Assay for Eotaxin 3 Biomarker Activity (AID 2283000); conditions: primary human endothelial cells (HUVEC); actives raise or lower the signal
Method in brief: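 Human umbilical vein endothelial cells (BSK_4H system) dosed with test chemical; Eotaxin-3 (CCL26) measured by ELISA 24 h after dosing. Bidirectional curve fitting relative to DMSO negative control as baseline.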

[12] = read-out: Intercellular Adhesion Molecule 1 (ICAM1), ICAM1 (gene 3383); experiment: BSK_3C_ICAM1: BioMAP Diversity Plus: 3C Assay for Intercellular Adhesion Molecule 1 (ICAM1) Biomarker Activity (AID 2283003); conditions: primary human endothelial cells (HUVEC); actives raise or lower the signal
Method in brief: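 ELISA read-out of ICAM-1; HUVEC (primary human), 3C system, 24 h post-dosing; bidirectional fit vs DMSO baseline.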

[13] = BSK_3C_Proliferation: Cell Proliferation Assessment in the BioMAP Diversity Plus: 3C Assay (AID 2283006); conditions: primary human endothelial cells (HUVEC);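 as to AC50: potency may reflect either rise or fall in cell number versus DMSO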
Method in brief: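 HUVEC, sub-confluent; 48 h chemical exposure; 10% TCA fix, 0.1% SRB stain, A560 total protein. Gain or loss of signal fitted both directions vs DMSO control.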

[14] = target: Peroxisome proliferator-activated receptor gamma (Homo sapiens) (UniProt P37231); experiment: ATG_PPARg_TRANS: Attagene TRANS-FACTORIAL HepG2 Assay for human Peroxisome Proliferator-activated Receptor-gamma (PPARg) (AID 2283007; active = hit-call score of the fitted dose curve at least 0.9, where 1 is the maximum)
Peroxisome proliferator-activated receptor gamma (Homo sapiens), sequence (P37231 whole entry, looked up, the tested form may be a part): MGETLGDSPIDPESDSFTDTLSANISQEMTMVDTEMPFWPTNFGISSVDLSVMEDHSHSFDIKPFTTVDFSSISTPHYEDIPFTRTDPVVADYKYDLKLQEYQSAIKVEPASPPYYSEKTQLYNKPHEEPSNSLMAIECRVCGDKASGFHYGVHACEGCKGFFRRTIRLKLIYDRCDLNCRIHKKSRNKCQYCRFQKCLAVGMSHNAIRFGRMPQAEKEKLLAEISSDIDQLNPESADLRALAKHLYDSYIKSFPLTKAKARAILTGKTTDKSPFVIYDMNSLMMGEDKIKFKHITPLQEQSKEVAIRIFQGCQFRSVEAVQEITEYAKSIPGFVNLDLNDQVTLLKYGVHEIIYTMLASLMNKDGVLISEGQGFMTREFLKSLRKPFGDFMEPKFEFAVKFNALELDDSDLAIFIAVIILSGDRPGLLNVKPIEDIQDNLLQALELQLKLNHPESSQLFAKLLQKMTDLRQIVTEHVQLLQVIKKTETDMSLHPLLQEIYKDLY
Method in brief: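 Read-out: reporter mRNA induction, detected by fluorescence after RT-PCR and capillary electrophoresis. Transiently transfected human HepG2 liver cells carrying a chimeric NR-Gal4 construct were dosed for 24 h; activity was fitted upward relative to DMSO.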

[15] = target: Nuclear receptor subfamily 1 group I member 2 (Homo sapiens) (UniProt O75469); experiment: ATG_PXR_TRANS: Attagene TRANS-FACTORIAL HepG2 Assay for human Pregnane X Receptor (PXR) (AID 2283008; active = hit-call score of the fitted dose curve at least 0.9, where 1 is the maximum)
Nuclear receptor subfamily 1 group I member 2 (Homo sapiens), sequence (O75469 whole entry, looked up, the tested form may be a part): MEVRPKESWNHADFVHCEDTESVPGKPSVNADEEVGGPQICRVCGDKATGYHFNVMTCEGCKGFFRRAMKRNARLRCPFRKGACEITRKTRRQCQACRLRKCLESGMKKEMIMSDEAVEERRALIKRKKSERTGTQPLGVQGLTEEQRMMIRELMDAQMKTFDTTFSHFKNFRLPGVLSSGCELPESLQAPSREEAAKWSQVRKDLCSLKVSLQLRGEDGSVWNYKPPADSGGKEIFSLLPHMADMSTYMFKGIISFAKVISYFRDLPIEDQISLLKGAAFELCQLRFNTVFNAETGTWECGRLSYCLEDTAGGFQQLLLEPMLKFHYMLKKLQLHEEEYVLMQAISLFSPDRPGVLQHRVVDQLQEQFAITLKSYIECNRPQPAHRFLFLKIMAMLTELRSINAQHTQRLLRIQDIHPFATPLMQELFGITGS
Method in brief: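 HepG2 transfected (FuGene 6) with GAL4-UAS reporter units + PXR-Gal4 chimera; dosed 24 h. Total RNA → oligo(dT) RT → PCR → 6-FAM primer extension → HpaI cut → CE. Gain-of-signal vs DMSO.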

[16] = target: human Retinoic Acid Receptor gamma (RARg), RARG (gene 5916) (UniProt P13631); experiment: ATG_RARg_TRANS: Attagene TRANS-FACTORIAL HepG2 Assay for human Retinoic Acid Receptor gamma (RARg) (AID 2283009; active = hit-call score of the fitted dose curve at least 0.9, where 1 is the maximum)
human Retinoic Acid Receptor gamma (RARg), RARG (gene 5916), sequence (P13631 whole entry, looked up, the tested form may be a part): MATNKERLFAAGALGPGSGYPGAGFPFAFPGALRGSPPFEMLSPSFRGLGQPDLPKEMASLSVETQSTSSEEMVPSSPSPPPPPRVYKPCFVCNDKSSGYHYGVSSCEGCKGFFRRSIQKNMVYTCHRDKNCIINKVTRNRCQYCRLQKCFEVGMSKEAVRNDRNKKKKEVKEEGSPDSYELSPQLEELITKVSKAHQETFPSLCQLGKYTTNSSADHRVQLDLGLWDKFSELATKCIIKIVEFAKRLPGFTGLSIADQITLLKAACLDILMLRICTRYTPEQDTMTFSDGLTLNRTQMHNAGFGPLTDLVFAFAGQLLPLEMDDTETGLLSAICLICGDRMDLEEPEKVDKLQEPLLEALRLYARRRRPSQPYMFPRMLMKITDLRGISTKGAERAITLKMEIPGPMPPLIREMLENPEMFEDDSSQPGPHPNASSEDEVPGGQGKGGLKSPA
Method in brief: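 Readout: reporter transcript levels via RT-PCR, 6-FAM primer-extension labelling, HpaI digestion and capillary electrophoresis. Cells: HepG2 carrying transfected RARg-GAL4 chimera plus UAS reporter set. Dosing 24 h; DMSO negative control.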

[17] = target: human Peroxisome Proliferator-activated Receptor alpha (PPARa), PPARA (gene 5465) (UniProt Q07869); experiment: ATG_PPARa_TRANS: Attagene TRANS-FACTORIAL HepG2 Assay for human Peroxisome Proliferator-activated Receptor alpha (PPARa) (AID 2283001; active = hit-call score of the fitted dose curve at least 0.9, where 1 is the maximum;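 as to AC50: potency for gain of reporter signal over DMSO so agonist or activator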)
human Peroxisome Proliferator-activated Receptor alpha (PPARa), PPARA (gene 5465), sequence (Q07869 whole entry, looked up, the tested form may be a part): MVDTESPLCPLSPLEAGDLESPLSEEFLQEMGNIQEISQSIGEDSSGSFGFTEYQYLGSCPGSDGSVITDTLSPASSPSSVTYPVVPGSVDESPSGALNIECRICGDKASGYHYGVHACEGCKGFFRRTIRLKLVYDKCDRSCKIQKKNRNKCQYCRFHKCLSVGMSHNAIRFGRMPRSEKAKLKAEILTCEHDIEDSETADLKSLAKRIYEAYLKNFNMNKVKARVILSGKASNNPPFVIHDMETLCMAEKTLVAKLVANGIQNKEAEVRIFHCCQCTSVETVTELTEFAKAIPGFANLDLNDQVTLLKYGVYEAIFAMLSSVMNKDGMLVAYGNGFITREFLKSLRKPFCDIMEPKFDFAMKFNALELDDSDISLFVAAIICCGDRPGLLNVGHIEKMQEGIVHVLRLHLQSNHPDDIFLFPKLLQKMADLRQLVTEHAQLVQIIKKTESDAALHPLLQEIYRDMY
Method in brief: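 Transient HepG2 transfection, GAL4-UAS reporters, NR-Gal4 chimeras; 24 h compound exposure. Readout: reporter transcripts by RT-PCR, 6-FAM primer extension, HpaI digest, capillary electrophoresis. Positive direction vs DMSO baseline.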

[18] = target: human Peroxisome Proliferator-activated Receptor delta (PPARd), PPARD (gene 5467) (UniProt Q03181); experiment: ATG_PPARd_TRANS: Attagene TRANS-FACTORIAL HepG2 Assay for human Peroxisome Proliferator-activated Receptor delta (PPARd) (AID 2283002; active = hit-call score of the fitted dose curve at least 0.9, where 1 is the maximum)
human Peroxisome Proliferator-activated Receptor delta (PPARd), PPARD (gene 5467), sequence (Q03181 whole entry, looked up, the tested form may be a part): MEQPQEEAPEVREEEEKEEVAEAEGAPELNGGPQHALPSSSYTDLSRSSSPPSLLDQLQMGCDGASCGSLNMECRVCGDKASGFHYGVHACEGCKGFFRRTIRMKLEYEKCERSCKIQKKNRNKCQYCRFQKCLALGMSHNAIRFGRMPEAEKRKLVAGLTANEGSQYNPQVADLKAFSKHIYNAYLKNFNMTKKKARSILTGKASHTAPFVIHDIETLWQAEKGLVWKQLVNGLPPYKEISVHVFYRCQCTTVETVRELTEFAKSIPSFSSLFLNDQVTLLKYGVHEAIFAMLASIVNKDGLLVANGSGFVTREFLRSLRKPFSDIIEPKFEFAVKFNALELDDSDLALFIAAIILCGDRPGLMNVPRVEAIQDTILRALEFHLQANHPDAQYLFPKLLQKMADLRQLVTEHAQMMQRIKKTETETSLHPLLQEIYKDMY
Method in brief: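 HepG2 cells transiently transfected with GAL4-UAS multiplexed reporter units driven by exogenous chimeric NR-GAL4 proteins; 24 h compound exposure. Reporter mRNA measured by RT-PCR, 6-FAM primer extension, HpaI digestion and capillary electrophoresis; gain of signal fitted relative to DMSO.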

[19] = target: human Retinoic Acid Receptor beta (RARb), RARB (gene 5915) (UniProt P10826); experiment: ATG_RARb_TRANS: Attagene TRANS-FACTORIAL HepG2 Assay for human Retinoic Acid Receptor beta (AID 2283004; active = hit-call score of the fitted dose curve at least 0.9, where 1 is the maximum)
human Retinoic Acid Receptor beta (RARb), RARB (gene 5915), sequence (P10826 whole entry, looked up, the tested form may be a part): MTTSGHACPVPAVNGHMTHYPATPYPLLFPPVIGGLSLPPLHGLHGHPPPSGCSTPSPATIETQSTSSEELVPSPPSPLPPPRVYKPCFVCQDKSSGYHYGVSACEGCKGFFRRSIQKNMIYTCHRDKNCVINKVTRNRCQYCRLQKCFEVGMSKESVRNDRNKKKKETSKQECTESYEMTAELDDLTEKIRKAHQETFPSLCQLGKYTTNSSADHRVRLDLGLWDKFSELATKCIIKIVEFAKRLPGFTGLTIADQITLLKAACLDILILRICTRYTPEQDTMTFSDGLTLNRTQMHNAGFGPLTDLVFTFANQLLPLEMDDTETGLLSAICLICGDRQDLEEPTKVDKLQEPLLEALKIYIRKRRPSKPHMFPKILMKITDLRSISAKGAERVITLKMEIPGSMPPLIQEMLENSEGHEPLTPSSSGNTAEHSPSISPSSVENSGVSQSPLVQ
Method in brief: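 Induction of reporter mRNA from a chimeric RARb-Gal4 construct was measured by RT-PCR, FAM labelling, HpaI digestion and capillary electrophoresis. Measurements followed 24 h compound treatment of transiently transfected human HepG2 liver cells, with DMSO as baseline.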

[20] = target: Retinoic acid receptor alpha (Homo sapiens) (UniProt P10276); experiment: ATG_RARa_TRANS: Attagene TRANS-FACTORIAL HepG2 Assay for human Retinoic Acid Receptor alpha (RARa) (AID 2283005; active = hit-call score of the fitted dose curve at least 0.9, where 1 is the maximum)
Retinoic acid receptor alpha (Homo sapiens), sequence (P10276 whole entry, looked up, the tested form may be a part): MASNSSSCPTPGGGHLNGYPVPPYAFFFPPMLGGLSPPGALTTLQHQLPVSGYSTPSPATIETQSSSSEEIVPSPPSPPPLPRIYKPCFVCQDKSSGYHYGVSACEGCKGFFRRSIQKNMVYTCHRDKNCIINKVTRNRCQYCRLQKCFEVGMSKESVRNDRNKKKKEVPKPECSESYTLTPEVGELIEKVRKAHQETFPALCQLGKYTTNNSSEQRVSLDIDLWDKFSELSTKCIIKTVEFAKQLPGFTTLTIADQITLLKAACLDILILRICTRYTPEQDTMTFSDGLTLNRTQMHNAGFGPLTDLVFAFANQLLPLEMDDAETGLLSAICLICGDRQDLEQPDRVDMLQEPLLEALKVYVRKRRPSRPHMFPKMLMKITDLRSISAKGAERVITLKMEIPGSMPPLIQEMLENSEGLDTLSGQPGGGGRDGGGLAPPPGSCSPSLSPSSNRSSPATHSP
Method in brief: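 HepG2 transiently transfected with multiplex GAL4-UAS reporter units including a human RARa–GAL4 chimera; 24 h compound exposure. Reporter mRNA quantified by RT-PCR, 6-FAM labeling and capillary electrophoresis; gain of signal versus DMSO.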

Measured: AC50

CC(CCl)OP(=O)(OC(C)CCl)OC(C)CCl (stereo unspecified)
active: [15] 0.801 µM
not listed: [17] | [18] | [19] | [20]
inactive: all other assays above

OCCCC(F)(F)C(F)(F)C(F)(F)F
not listed: [19] | [20]
inactive: all other assays above

FC(F)(F)C(F)(F)C(F)(F)N(C(F)(F)C(F)(F)C(F)(F)F)C(F)(F)C(F)(F)C(F)(F)F
not listed: [6] | [15] | [17]
inactive: all other assays above

O=C(O)C(F)(F)C(F)(F)C(F)(F)C(F)(F)C(F)(F)C(F)(F)C(F)(F)C(F)(F)C(F)(F)C(F)(F)C(F)(F)C(F)(F)C(F)(F)F
active: [4] 26.2 µM | [5] 26.1 µM | [11] 1.32 µM | [13] 1.29 µM and 252 nM
inactive: [1] | [2] | [3] | [6] | [8] | [9] | [10] | [11] | [18] | [12] | [19] | [20] | [14] | [15] | [16]

O=C(O)C(F)(OC(F)(F)C(F)(OC(F)(F)C(F)(F)C(F)(F)F)C(F)(F)F)C(F)(F)F (stereo unspecified)
active: [17] 108 µM
inactive: [1] | [2] | [3] | [4] | [5] | [6] | [7] | [8] | [9] | [10] | [11] | [17] | [18] | [12] | [19] | [20] | [13] | [14] | [15] | [16]

N=C(N)C(F)(F)C(F)(F)C(F)(F)C(F)(F)C(F)(F)C(F)(F)C(F)(F)F
active: [2] 271 µM | [5] 125 µM | [7] 88.9 µM | [10] 24.1 µM and 15 µM | [11] 36.8 µM and 30 µM | [13] 50.7 µM and 24.7 µM
not listed: [6] | [16] | [18] | [19] | [20]
inactive: all other assays above
